From PubChem BioAssay
MEKK2 WT-MEK5: raises or lowers MEK5 binding to wildtype human MEKK2 PB1 domain | Q9Y2U5 | bead flow cytometry, Alexa488-MEK5 binding to MEKK2 WT; actives lie on both sides | binding response (% of control), % at 10 µM | actives 1.1% (n = 290,000); in the data active = binding response below about 67% or above about 130%
MEKK2mut PB1 HTS: signal of MEK5 binding to mutant human MEKK2 PB1 domain; AID 1530; percent response, % at 10 µM; actives 0.35% (n = 290,000); bead flow cytometry, Alexa488-MEK5 binding to MEKK2 mutant; in the data active = percent response above about 24%, passing the limit was not always enough
MEKK3 PB1 HTS: modulators (inhibitors or enhancers) of MEK5 binding to human MEKK3 PB1 domain; Q99759; bead-based flow cytometry, Alexa488-MEK5 binding to MEKK3; actives lie on both sides; 0 = blocked by unlabeled MEK5, 100 = vehicle; binding response (% of control), % at 10 µM; actives 1.4% (n = 290,000); AID 1529;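 active = binding response more than 3 SD above or below the average of its plate-row segment, actives on both sides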;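 also: Alexa488 bead fluorescence after subtracting the streptavidin-only scavenger bead signal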
Target sequence (Q99759 whole entry, looked up, the tested form may be a part): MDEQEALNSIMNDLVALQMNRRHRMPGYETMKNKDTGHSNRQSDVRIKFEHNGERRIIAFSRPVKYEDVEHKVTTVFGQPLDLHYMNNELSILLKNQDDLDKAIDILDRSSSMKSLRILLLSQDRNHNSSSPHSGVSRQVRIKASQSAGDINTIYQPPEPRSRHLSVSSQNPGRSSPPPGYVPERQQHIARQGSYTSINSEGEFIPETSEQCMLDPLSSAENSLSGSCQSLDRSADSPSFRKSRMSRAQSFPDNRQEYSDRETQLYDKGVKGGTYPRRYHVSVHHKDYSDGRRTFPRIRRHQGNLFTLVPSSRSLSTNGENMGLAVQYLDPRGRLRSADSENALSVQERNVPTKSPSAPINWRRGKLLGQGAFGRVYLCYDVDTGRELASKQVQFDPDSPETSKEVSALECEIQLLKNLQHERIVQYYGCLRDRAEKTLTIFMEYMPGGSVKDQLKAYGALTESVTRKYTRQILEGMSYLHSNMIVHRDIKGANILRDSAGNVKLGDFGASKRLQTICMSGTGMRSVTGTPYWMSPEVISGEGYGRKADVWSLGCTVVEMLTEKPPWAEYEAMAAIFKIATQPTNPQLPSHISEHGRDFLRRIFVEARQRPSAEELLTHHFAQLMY
Beta2AR agonist: agonists of human beta-2 adrenergic receptor inducing internalization; P07550; Am2.2-beta2AR cells, FAP receptor internalization, flow cytometry; response, % (test concentration not listed); actives 0.43% (n = 340,000);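 active = response above a set limit, near 3 SD of response in nonfluorescent compounds, cut at about 42% in these data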
GRK2 inh: blocks RNA aptamer binding to human GRK2 | P25098 | inhibition of aptamer binding, % at 10 µM | actives 0.59% (n = 330,000) | bead flow cytometry, FAM-aptamer displacement from GRK2;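 active = inhibition of aptamer binding above 40%, roughly 3 SD of noise, on plates passing a quality check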;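 also: median bead fluorescence of bound FAM aptamer so fluorescent compounds give negative values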
Large screens that a line does not name were inactive; [ ] = another dose, or the depositor's remark. Only some compounds are listed: those with a hit (about 2.9% of all), similar ones and a draw of the others.

O=C(O)CCCN1C(=O)/C(=C\c2ccccc2OCc2ccccc2)SC1=S	none
CC(C)C(=O)Nc1ccc(Cl)cc1-c1nc2ccccc2[nH]c1=O	none
Cc1ccccc1NC(=O)c1cc[n+]([O-])cc1	MEKK2 WT-MEK5 169
CC(C)CN(CCNC(=O)CN1N=C(c2ccc(Cl)cc2)CCC1=O)CC(C)C	none
CCOCC(=O)Nc1ccc([N+](=O)[O-])cc1OC	none
C/C(=N\NC(=O)C(c1ccccc1)c1ccccc1)c1ccccn1	Beta2AR agonist 46
O=C(/C=C/c1ccco1)N1CCN(S(=O)(=O)c2cccc([N+](=O)[O-])c2)CC1	GRK2 inh 79 (no result: MEKK2 WT-MEK5, MEKK2mut PB1 HTS, MEKK3 PB1 HTS)
CC(=O)NC(CC(=O)NNC(=O)c1cc2ccccc2cc1O)c1ccccc1 (configuration not stated)	none
COc1ccc(NC(=O)Cn2nnc(C(=O)NCc3ccc4c(c3)OCO4)c2N)c(OC)c1	none
O=C(O)CCSCC(=O)Nc1c(C(=O)C2CC2)oc2ccccc12	none
COc1ccc([C@H]2CC(=O)C=C(c3cccc4c3Oc3ccccc3S4)C2)cc1OC	none (no result: MEKK2 WT-MEK5, MEKK2mut PB1 HTS, MEKK3 PB1 HTS)
CS(=O)(=O)Nc1ccccc1C(=O)Nc1cccc(Cl)c1	none
O=c1c(CN2CCN(Cc3ccccc3F)C(CCO)C2)coc2ccccc12 (configuration not stated)	none
CCn1nc(C(=O)Nc2nc3ccc(C)cc3s2)c2ccccc2c1=O	none
O=C(O)CN=CC1=C(O)CC(c2ccccc2)CC1=O (configuration not stated)	none
Cc1ccc(C(=O)/C=C/c2ccccc2[N+](=O)[O-])cc1	Beta2AR agonist 63
O=C(NNC(=O)c1cccc2ccccc12)c1ccc2c(c1)OCO2	none
O=C(CCl)N(c1ccc(Cl)cc1)c1c[nH]c2ccccc12	Beta2AR agonist 69
COc1ccc(-c2cnc(N)n2CC2CCCO2)cc1 (configuration not stated)	MEKK2 WT-MEK5 -6.0
N#Cc1c(NC(=O)C2CC=CCC2C(=O)O)sc2c1CCCCCC2 (configuration not stated)	GRK2 inh 73
CN1CCN(C(=S)c2cn(CCOc3ccccc3F)c3ccccc23)CC1	MEKK2 WT-MEK5 -9.0
CC(C)(C)N=C1SCC(C)(/C=N/O)S1 (configuration not stated)	none
COc1ccc(NS(=O)(=O)c2ccc(NC(=S)NC(=O)c3cccnc3)cc2)nn1	none
COC(=O)c1ccc(NC(=O)CCCN2C(=O)NC(C)(C)C2=O)cc1	none (no result: MEKK2 WT-MEK5, MEKK2mut PB1 HTS, MEKK3 PB1 HTS, GRK2 inh)
O=C(NCCOc1ccccc1)C1CCC(=O)N(CCc2ccc(Cl)cc2)C1 (configuration not stated)	none
Cc1ccc(NC(=O)CSc2nc(C)c(Cc3ccccc3)c(=O)[nH]2)cc1C	MEKK2 WT-MEK5 26
CC(NC(=O)Cn1ncc(Cl)c(Cl)c1=O)C12CC3CC(CC(C3)C1)C2 (configuration not stated)	Beta2AR agonist 112
CCN(CC)c1ccc(/C=C/c2nc3ccccc3s2)cc1	none (no result: Beta2AR agonist)
CCCn1cc(S(=O)(=O)c2ccccc2)c(=O)c2cc(F)c(N3CCN(C)CC3)cc21	none
O=S(=O)(NCc1ccc(F)cc1)c1cccc(S(=O)(=O)N2CCOCC2)c1	none
O=C(Cc1ccc([N+](=O)[O-])cc1)N1N=C(c2ccncc2)CC1(O)C(F)(F)F (configuration not stated)	none
COc1ccc(CC(=O)Nc2ccc(N3CCCC3)c(C)c2)cc1	MEKK2 WT-MEK5 33[inhibitor]
C=CCN1C=C2C(=O)C(C)(OC(=O)CCC(=O)OC)C(=O)C(Br)=C2C=C1c1ccc(OC)cc1 (configuration not stated)	MEKK2 WT-MEK5 -3.0
Cc1cccc(NC(=O)COc2ccc(/C=N\n3cnnc3)cc2)c1	GRK2 inh 43
CC(c1ccccc1)N(C)C(=O)CSc1nnc(C2CC2)n1C1CC1 (configuration not stated)	none (no result: MEKK2 WT-MEK5, MEKK2mut PB1 HTS, MEKK3 PB1 HTS)
Cc1ccccc1NC(=O)NC(N)=O	MEKK2 WT-MEK5 -4.0
Cc1nnc(NC(=O)c2cc(-c3ccco3)nc3ccccc23)s1	GRK2 inh 91 (no result: MEKK2 WT-MEK5, MEKK2mut PB1 HTS, MEKK3 PB1 HTS)
C#CCOCCOCCOCCNc1nc(N2CCN(C(=O)[C@H](CCC(=O)O)n3cc(C(N)Cc4ccc(O)cc4)nn3)CC2)nc(N2CCN(C(=O)[C@H](CCCCN)n3cc(C(N)[C@H](C)CC)nn3)CC2)n1 (some centres not stated)	none (no result: Beta2AR agonist, GRK2 inh)
Cc1ccc(C(=O)NCc2ccccn2)cc1NC1=NC2CS(=O)(=O)CC2S1 (configuration not stated)	none
CC(C)n1cc(CN2CCCC(C(=O)Nc3cccc(-c4cc5ccccc5[nH]4)c3)C2)cn1 (configuration not stated)	MEKK2 WT-MEK5 180
COc1ccc2nc(C)cc(NCc3cccc(C(F)(F)F)c3)c2c1	MEKK2 WT-MEK5 154
Cc1ccccc1N=CC=C1OC(C)(C)C(C)(C)O1	GRK2 inh 54
COC(=O)C1=Cc2cc(OC)cc([N+](=O)[O-])c2OC1N1CCOCC1 (configuration not stated)	none
CCOC(=O)COn1c(-n2nc(C)cc2C)nc2ccccc2c1=O	none
O=S(=O)(c1ccc(N2CCC(c3ccc(Cl)cc3)=N2)cc1)N(CCO)CCO	none
CCn1c(O)c(N=NC(=O)c2ccc(CSc3nncn3C)cc2)c2ccccc21	Beta2AR agonist 53
COc1cc(O)c(CCO)c2c1C(=O)C[C@@H](C)O2	MEKK2 WT-MEK5 -9.0
CCOCCn1c(CN2CCN(C)CC2)nc2c1c(=O)n(C)c(=O)n2C	MEKK2 WT-MEK5 42.0[inhibitor], MEKK3 PB1 HTS 46.0[inhibitor]
CCN(CC)CCNC(=O)c1ccc(NC(=O)/C=C/c2ccc3ccccc3n2)cc1	MEKK2 WT-MEK5 0.0
Cc1ccc(C2=NN(C(=O)CSc3nccn3C)C(c3ccco3)C2)cc1 (configuration not stated)	none
CN1\C(=C/C=C/C=C/C=[N+](C)C)C(C)(C)c2ccccc21	MEKK2 WT-MEK5 -3.0 (no result: GRK2 inh)
CCC(C)Nc1nc(-c2c[nH]c3ccccc23)cs1 (configuration not stated)	MEKK2 WT-MEK5 -19, MEKK3 PB1 HTS 78[inhibitor]
COC(=O)c1ccc(NC(=O)CSc2nn3c(=O)c(C)nnc3s2)cc1	none
CCN(CC)S(=O)(=O)c1cc(NC(=O)Cn2ncc(Cl)c(Cl)c2=O)ccc1C	Beta2AR agonist 46
O=C(O)CCCN1C(=O)/C(=C\c2ccc(-c3nc4ccccc4s3)o2)SC1=S	MEKK2 WT-MEK5 41[inhibitor], Beta2AR agonist 53
C=C(C)COC(=O)C1CC2OC2CC1C(=O)OCC(=C)C (configuration not stated)	none (no result: MEKK2 WT-MEK5, MEKK2mut PB1 HTS, MEKK3 PB1 HTS, GRK2 inh)
Cc1cc(=O)oc2cc(OCC(=O)NC3CC(C)(C)NC(C)(C)C3)ccc12	MEKK3 PB1 HTS 78[inhibitor]
